Test results from paper PMC5540273 (PLoS ONE, 2017).

system: PAK4; details: concentration: 1 μM,replicates: in singlicate; n = 1
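Also: KINOMEscan kinase panel screen.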

Q: Which “%Inh” value does the source give for O=C(NCCNc1ccnc(NCc2ccc(F)cc2)n1)c1cc2ccccc2s1 [GSK1379944] here?
A: The value was 0%.

Q: For Cl.Cl.NC[C@H](CC1CCCCC1)NC(=O)c1cc(Br)c(-c2ccnc3[nH]ccc23)s1 [GSK1581427], which “%Inh” value is on record?
A: The value was 12%.

Q: With Cc1ccc2c(-c3ccncc3)c(-c3ccc(F)cc3)nn2c1.Cl [GW461484] as the molecule, how does the “%Inh” value read?
A: Its value is 0%.

Q: Which “%Inh” value does the source give for CC(C)N1C(=O)Cc2cc(Nc3ncc(C(F)(F)F)c(NCc4cccc(S(C)(=O)=O)c4)n3)ccc21 here?
A: The value was 7%.

Q: For CN(C)CC(O)COc1ccc(Nc2nccc(-c3cnn4nc(N5CCOCC5)ccc34)n2)cc1 (stereo not drawn) [GW767488], which “%Inh” value is on record?
A: Its value is 25%.

Q: COc1ccc(C[C@@H](CN)NC(=O)c2cc(Br)c(-c3ccnc4[nH]ccc34)s2)cc1.Cl.Cl [GSK1389063] was tested. Which “%Inh” value did it give?
A: Its value is 89%.

Q: Which “%Inh” value does the source give for C[C@@H](Oc1cc(-c2cnn(C3CCNCC3)c2)cnc1N)c1c(Cl)ccc(F)c1Cl here?
A: The value was 12%.

Q: For CCN(CC)CCCCNc1ncc2cc(-c3c(Cl)cccc3Cl)c(NC(=O)NC(C)(C)C)nc2n1, which “%Inh” value is on record?
A: Its value is 0%.

Q: With C[C@H]1Oc2cc(cnc2N)-c2c(nn(C)c2C#N)CN(C)C(=O)c2ccc(F)cc21 as the molecule, how does the “%Inh” value read?
A: Its value is 14%.

Q: How did the “%Inh” value turn out when CCN(CC)CCOc1ccc(Nc2ncc3cc(-c4c(Cl)cccc4Cl)c(=O)n(C)c3n2)cc1 [SB-601273] was run?
A: Its value is 53%.

Q: Cl.Cl.NC[C@H](Cc1ccc(C(F)(F)F)cc1)NC(=O)c1cc(Br)c(-c2ccnc3[nH]ccc23)s1 [GSK1487252] was tested. Which “%Inh” value did it give?
A: Its value is 0%.

Q: Which “%Inh” value does the source give for C[C@@H]1CCN(C(=O)CC#N)C[C@@H]1N(C)c1ncnc2[nH]ccc12 here?
A: The value was 0%.

Q: Which “%Inh” value does the source give for Cc1n[nH]c2ccc(-c3cc(OC[C@@H](N)Cc4ccccc4)cnc3-c3ccoc3)cc12.O=C(O)C(F)(F)F.O=C(O)C(F)(F)F [GSK507358] here?
A: The value was 0%.

Q: How did the “%Inh” value turn out when CN(C)CCOc1ccc(-c2cc(-c3c[nH]nc3-c3ccccn3)ccn2)cc1 [GW835314] was run?
A: Its value is 0%.

Q: For CCn1c(-c2nonc2N)nc2c(C#CC(C)(C)O)nc(OCCN)cc21.Cl.Cl [GSK902056], which “%Inh” value is on record?
A: The value was 68%.

Q: How did the “%Inh” value turn out when Nc1nc(Nc2ccccc2)cc(-c2ccc3c(N)n[nH]c3c2)n1 [GSK2225749] was run?
A: Its value is 0%.

Q: Which “%Inh” value does the source give for Cc1ccc(-n2nc(C(C)(C)C)cc2NC(=O)Nc2ccc(OCCN3CCOCC3)c3ccccc23)cc1 [GW839464] here?
A: Its value is 10%.

Q: How did the “%Inh” value turn out when Cc1cc(C(=O)Nc2ccc(Oc3ccc4nc(NC(=O)C5CC5)cn4n3)cc2)nn1-c1ccccc1 was run?
A: The value was 0%.

Q: Which “%Inh” value does the source give for O=C(NCCCN1CCOC1=O)c1cnc(NCc2cc(Cl)ccc2Cl)nc1NC1CCCC1 here?
A: Its value is 18%.

Q: How did the “%Inh” value turn out when CC(C)Nc1cc(-c2ccc3c(N)n[nH]c3c2)nc(N)n1 [GSK2221681] was run?
A: The value was 0%.

Q: With CNC(=O)c1ccccc1Sc1ccc2c(/C=C/c3ccccn3)n[nH]c2c1 as the molecule, how does the “%Inh” value read?
A: Its value is 2%.

Q: Which “%Inh” value does the source give for NC(=O)c1cc(-c2ccccc2)cc2c(C3CCNCC3)c[nH]c12 [GSK301362] here?
A: Its value is 0%.

Q: How did the “%Inh” value turn out when Cl.Cl.Nc1nc(-c2ccc3c(N)n[nH]c3c2)cc(N2CCCC(NC(=O)c3ccccc3)C2)n1 (stereo not drawn) [GSK2286775] was run?
A: Its value is 0%.

Q: With Cl.Oc1cc(-c2nc(-c3ccccc3)[nH]c2-c2ccncc2)ccc1Cl [SB-386023] as the molecule, how does the “%Inh” value read?
A: The value was 0%.

Q: Cc1cc2cn[nH]c2cc1-c1cccc2c(N)c(C(N)=O)nnc12 was tested. Which “%Inh” value did it give?
A: Its value is 16%.

Q: For Cc1occc1-c1nc(N)c(OC[C@@H](N)Cc2c[nH]c3ccccc23)cc1-c1cc2c(C)n[nH]c2cn1 [GSK1660450], which “%Inh” value is on record?
A: The value was 0%.

Q: For C=CC(=O)Nc1cc2c(Nc3ccc(F)c(Cl)c3)ncnc2cc1OCCCN1CCOCC1 [GW781483], which “%Inh” value is on record?
A: Its value is 15%.

system: PAK6; details: concentration: 1 μM,replicates: in singlicate; n = 1

Q: For O=C(NCCNc1ccnc(NCc2ccc(F)cc2)n1)c1cc2ccccc2s1 [GSK1379944], which “%Inh” value is on record?
A: The value was 57%.

Q: With Cl.Cl.NC[C@H](CC1CCCCC1)NC(=O)c1cc(Br)c(-c2ccnc3[nH]ccc23)s1 [GSK1581427] as the molecule, how does the “%Inh” value read?
A: The value was 28%.

Q: Which “%Inh” value does the source give for Cc1ccc2c(-c3ccncc3)c(-c3ccc(F)cc3)nn2c1.Cl [GW461484] here?
A: Its value is 7%.

Q: Which “%Inh” value does the source give for CC(C)N1C(=O)Cc2cc(Nc3ncc(C(F)(F)F)c(NCc4cccc(S(C)(=O)=O)c4)n3)ccc21 here?
A: The value was 6%.

Q: CN(C)CC(O)COc1ccc(Nc2nccc(-c3cnn4nc(N5CCOCC5)ccc34)n2)cc1 (stereo not drawn) [GW767488] was tested. Which “%Inh” value did it give?
A: Its value is 30%.

Q: How did the “%Inh” value turn out when COc1ccc(C[C@@H](CN)NC(=O)c2cc(Br)c(-c3ccnc4[nH]ccc34)s2)cc1.Cl.Cl [GSK1389063] was run?
A: The value was 89%.

Q: For C[C@@H](Oc1cc(-c2cnn(C3CCNCC3)c2)cnc1N)c1c(Cl)ccc(F)c1Cl, which “%Inh” value is on record?
A: The value was 0%.

Q: Which “%Inh” value does the source give for CCN(CC)CCCCNc1ncc2cc(-c3c(Cl)cccc3Cl)c(NC(=O)NC(C)(C)C)nc2n1 here?
A: Its value is 0%.

Q: With C[C@H]1Oc2cc(cnc2N)-c2c(nn(C)c2C#N)CN(C)C(=O)c2ccc(F)cc21 as the molecule, how does the “%Inh” value read?
A: Its value is 2%.

Q: For CCN(CC)CCOc1ccc(Nc2ncc3cc(-c4c(Cl)cccc4Cl)c(=O)n(C)c3n2)cc1 [SB-601273], which “%Inh” value is on record?
A: The value was 41%.

Q: Which “%Inh” value does the source give for Cl.Cl.NC[C@H](Cc1ccc(C(F)(F)F)cc1)NC(=O)c1cc(Br)c(-c2ccnc3[nH]ccc23)s1 [GSK1487252] here?
A: Its value is 25%.

Q: For C[C@@H]1CCN(C(=O)CC#N)C[C@@H]1N(C)c1ncnc2[nH]ccc12, which “%Inh” value is on record?
A: The value was 0%.

Q: Which “%Inh” value does the source give for Cc1n[nH]c2ccc(-c3cc(OC[C@@H](N)Cc4ccccc4)cnc3-c3ccoc3)cc12.O=C(O)C(F)(F)F.O=C(O)C(F)(F)F [GSK507358] here?
A: Its value is 3%.

Q: With CN(C)CCOc1ccc(-c2cc(-c3c[nH]nc3-c3ccccn3)ccn2)cc1 [GW835314] as the molecule, how does the “%Inh” value read?
A: Its value is 90%.

Q: With CCn1c(-c2nonc2N)nc2c(C#CC(C)(C)O)nc(OCCN)cc21.Cl.Cl [GSK902056] as the molecule, how does the “%Inh” value read?
A: Its value is 45%.

Q: With Nc1nc(Nc2ccccc2)cc(-c2ccc3c(N)n[nH]c3c2)n1 [GSK2225749] as the molecule, how does the “%Inh” value read?
A: Its value is 0%.

Q: How did the “%Inh” value turn out when Cc1ccc(-n2nc(C(C)(C)C)cc2NC(=O)Nc2ccc(OCCN3CCOCC3)c3ccccc23)cc1 [GW839464] was run?
A: Its value is 12%.

Q: Which “%Inh” value does the source give for Cc1cc(C(=O)Nc2ccc(Oc3ccc4nc(NC(=O)C5CC5)cn4n3)cc2)nn1-c1ccccc1 here?
A: Its value is 15%.

Q: How did the “%Inh” value turn out when O=C(NCCCN1CCOC1=O)c1cnc(NCc2cc(Cl)ccc2Cl)nc1NC1CCCC1 was run?
A: The value was 16%.

Q: Which “%Inh” value does the source give for CC(C)Nc1cc(-c2ccc3c(N)n[nH]c3c2)nc(N)n1 [GSK2221681] here?
A: The value was 0%.

Q: How did the “%Inh” value turn out when CNC(=O)c1ccccc1Sc1ccc2c(/C=C/c3ccccn3)n[nH]c2c1 was run?
A: Its value is 10%.

Q: NC(=O)c1cc(-c2ccccc2)cc2c(C3CCNCC3)c[nH]c12 [GSK301362] was tested. Which “%Inh” value did it give?
A: The value was 0%.

Q: Cl.Cl.Nc1nc(-c2ccc3c(N)n[nH]c3c2)cc(N2CCCC(NC(=O)c3ccccc3)C2)n1 (stereo not drawn) [GSK2286775] was tested. Which “%Inh” value did it give?
A: The value was 17%.

Q: Cl.Oc1cc(-c2nc(-c3ccccc3)[nH]c2-c2ccncc2)ccc1Cl [SB-386023] was tested. Which “%Inh” value did it give?
A: The value was 5%.

Q: For Cc1cc2cn[nH]c2cc1-c1cccc2c(N)c(C(N)=O)nnc12, which “%Inh” value is on record?
A: Its value is 12%.

Q: With Cc1occc1-c1nc(N)c(OC[C@@H](N)Cc2c[nH]c3ccccc23)cc1-c1cc2c(C)n[nH]c2cn1 [GSK1660450] as the molecule, how does the “%Inh” value read?
A: Its value is 11%.

Q: How did the “%Inh” value turn out when C=CC(=O)Nc1cc2c(Nc3ccc(F)c(Cl)c3)ncnc2cc1OCCCN1CCOCC1 [GW781483] was run?
A: Its value is 0%.
